Data: PubChem BioAssay
Values without a mark were called inactive. Active and inactive are the calls of the source. No stated cut-off is given here; in the data, active means fold change permeability below about 0.7 or above about 1.3; inactive means in between.

Test: compounds altering in vitro BBB leakiness – cell-based, FITC-avidin fluorescence, HTS, primary screen (AID 1963498); further: test concentration not given here
Conditions: brain endothelial barrier, actives lie on both sides

Compound	fold change permeability
NNC(=O)c1ccc(O)cc1	0.8
c1ccc(C2CC2)c(OCC2=NCCN2)c1	1
NC1CCc2cc(O)c(O)cc2C1 (configuration not stated)	0.7 (active)
c1ccc(C[N+]23CN4CN(CN(C4)C2)C3)cc1	0.7 (active)
O=C(O)[C@@H]1CCN1	1
CCCN1CCC[C@@H]2Cc3[nH]ncc3C[C@H]21	0.9
CC(N)c1cccc(Cl)c1Cl (configuration not stated)	1.1
CO[C@H]1CC[C@@H](O[C@H]2C[C@H]([C@]3(C)CC[C@]4(C[C@H](O)[C@@H](C)[C@@H]([C@@H](C)/C=C(\C)C(=O)[C@H](C)C[C@H](C)C(=O)O)O4)O3)O[C@]3(O[C@@H]([C@H]4O[C@@](O)(CO)[C@H](C)C[C@@H]4C)C[C@@H]3C)[C@@H]2C)O[C@@H]1C	1.3 (active)
Cc1ccc2c(c1)C1(CCN(CCc3nc(-c4ccccc4)oc3C)CC1)OC(=O)N2	1
Clc1ccc(C(c2ccc(Cl)cc2)n2cc[n+](CC(OCc3ccc(Cl)cc3Cl)c3ccc(Cl)cc3Cl)c2)cc1 (configuration not stated)	1.3 (active)
COc1ccc2c(c1OC)C(=O)O[C@H]2[C@@H]1c2cc3c(cc2CCN1C)OCO3	1.2
CCCN(CCC)C1CCc2ccc(O)cc2C1 (configuration not stated)	1.1
NCCc1c[nH]c2ccccc12	1.4 (active)
Cc1c(F)cccc1[C@H]1COC(N)=N1	1
CC[C@@H](C(N)=O)N1CCCC1=O	0.9
O=c1[nH]oc2c1CCNC2	1.4 (active)
CN1CC[C@@]2(C)c3cc(O)ccc3N(C)C12 (some centres not stated)	1.3 (active)
